The values that follow come from PubChem BioAssay (NCATS).

Test [1] can be described thus: qHTS for Inhibitors of the Aldehyde Dehydrogenase Family (ALDH1A2, ALDH1A3, ALDH2, ALDH3A1) (AID 2061307). Further: nearly all actives have a fitted effect of over 50% in size. On potency: test system not described further here; potency means the concentration at half of the fitted maximal effect.
The target in test [2] is Aldehyde dehydrogenase, mitochondrial (Homo sapiens) (UniProt P05091). The test can be described thus: qHTS for Inhibitors of the Aldehyde Dehydrogenase Family (ALDH2) Primary screen (AID 2061308). Further: nearly all actives have a fitted effect of over 55% in size. Further: potency means the concentration at half of the fitted maximal effect.
For test [3], the target named is Retinaldehyde dehydrogenase 3 (Homo sapiens) (UniProt P47895). The test can be described thus: qHTS for Inhibitors of the Aldehyde Dehydrogenase Family (ALDH1A3) Confirmatory screens (AID 2061311). Further: nearly all actives have a fitted effect of over 60% in size. Further: potency means the concentration at half of the fitted maximal effect.
Test [4] has as its target Retinal dehydrogenase 2 (Homo sapiens) (UniProt O94788). As to the kind of experiment: qHTS for Inhibitors of the Aldehyde Dehydrogenase Family (ALDH1A2) Confirmation screens (AID 2061314). Further: nearly all actives have a fitted effect of over 65% in size. Further: potency means the concentration at half of the fitted maximal effect.
For test [5], the target named is Retinaldehyde dehydrogenase 3 (Homo sapiens) (UniProt P47895). The test can be described thus: qHTS for Inhibitors of the Aldehyde Dehydrogenase Family (ALDH1A3) Primary screen (AID 2061315).

Values joined by “and” are separate entries in the source; they are usually repeats but may differ in a detail not shown here. Equal entries are not always repeated. Results filed as inconclusive are left out. Where a call stands in place of a potency, no number is given. Active and inactive are the calls of the source. The call rests on the fitted dose curve; in most records, active means well fitted curve in the direction sought with a large enough effect; inconclusive means small, poorly fitted or top-dose-only effect, or another doubt; inactive means no such curve, though single readings can be large; an effect the other way counts as inactive or inconclusive.

With `Cc1c2c(=O)n(-c3ccccc3)[nH]c2cc(=O)n1CCCN1CCOCC1`, the Potency entry in test [1] was “inactive”. With `O=C(Nc1ccc(S(=O)(=O)N2CCOCC2)cc1)c1ccc(CN2Cc3ccccc3C2)cc1`, the Potency in test [1] is 0.316 µM (active). `COc1ccccc1-c1noc(CNc2cccc(C#N)c2)n1`: in test [1], the Potency entry is “inactive”.

Regarding `COc1ccc(N2CCN(C(=O)c3cnc(N4CCCCC4)c4ccccc34)CC2)cc1`, in test [1], the Potency result was “inactive”. Regarding `Cc1nc(-c2ccc(Cl)s2)sc1C(=O)Nc1ccc(C(N)=O)c(F)c1`, in test [1], the Potency result is “inactive”. On the same count and under the same terms, next, `CNc1nc2c(s1)C(c1ccccc1Br)CC(=O)N2` (configuration not stated): 10.1 µM (active); `C[S+](=O)([O-])c1ccc(-c2nnc3ccc(C(=O)NCc4cccs4)cn23)cc1`: “inactive”. Consider `Cc1ccc(NC(=O)c2nc3nc(C)cc(C)n3n2)c(F)c1`, for which, in test [1], the Potency result is “inactive”.

With `N#Cc1nc(-c2cccc3ccccc23)oc1NCCC1CNC1`, in test [1], the Potency is 15.8 µM (active). Still for that read-out and setting: the same measure for `Cc1cc(=O)n2[nH]c(NC(=O)c3cccnc3)nc2n1`: “inactive”. Consider `Cc1cc(NS(=O)(=O)c2ccc(NCCc3ccc(Cl)c(Cl)c3)cc2)no1`, for which, in test [1], the Potency was 2.83 µM (active). For the molecule `O=C(Nc1cccc(C(F)(F)F)c1)c1ccccc1NCc1cccc(C(F)(F)F)c1`, in test [1], the Potency entry is “inactive”. Consider `Cc1cccc2c1NC(=O)C2(O)CC(=O)c1ccco1` (configuration not stated), for which, in test [1], the Potency was 0.565 µM (active). Take `O=C1C=CC(=O)N1c1ccc(N2CCOCC2)cc1`: the Potency in test [1] was 1.13 µM (active). As for `O=[N+]([O-])c1cccnc1S(=O)(=O)c1ccccc1`, in test [1], the Potency result was “inactive”.

As for `O=C(CNc1cccc(S(=O)(=O)N2CCOCC2)c1)Nc1ccc(OC(F)(F)F)cc1`, in test [1], the Potency was 1.27 µM (active). In the case of `N#Cc1cccc(NC(=O)c2cc3c(s2)-c2ccc(Cl)cc2SC3)c1`, the Potency result in test [1] was “inactive”.

With `O=C(c1ccc(F)cc1)c1no[n+]([O-])c1C(=O)c1ccc(F)cc1`, the Potency in test [1] is 12.7 µM (active).

As for `O=C(c1cnc(N2CCCCC2)c2ccccc12)N1CCN(c2ccccc2)CC1`, in test [1], the Potency result was “inactive”. For the molecule `Cc1sc(NC(=O)Cc2ccc3c(c2)OCO3)nc1-c1ccc2c(c1)CCN2C(=O)c1ccccc1OC(F)(F)F`, the Potency in test [1] is 3.16 µM (active). On the same count and under the same terms, the same measure for `CCOc1ccc(NC(=O)c2ccc(NC(=O)CN3C(=O)N(C)C4(CCCCC4)C3=O)cc2)cc1`: 7.08 µM (active); for `Cc1noc(C)c1-c1cncc(C(=O)NCc2cccnc2)c1`: “inactive”; for `COc1ccc(Cl)cc1NC(=O)c1nn(-c2ccc(C)cc2)c(=O)n(C)c1=O`: “inactive”. Consider `COc1ccc(-n2ncc3c2CCCC3NC(=O)c2ccc(F)c(F)c2)cc1` (configuration not stated), for which, in test [1], the Potency result was “inactive”. In the case of `NCC(=O)Nc1cc(-c2nn3c(=O)cc(N4CCNCC4)nc3s2)ccn1`, in test [1], the Potency result is “inactive”. On to `O=C(CSc1nc2ncccc2c(=O)n1-c1ccccc1)Nc1ccccc1`, for which, in test [1], the Potency result was “inactive”. As for `COc1ccc(NC(=O)C2CCN(c3ccc(Sc4ccc(C)cc4)nn3)CC2)cc1`, the Potency entry in test [1] is “inactive”. Same read-out and setting: next, `Ic1ccc(CN2CCC(N(CCc3ccccc3)Cc3ccccc3)CC2)cc1`: “inactive”.

Consider `COCCCn1c(SCC(=O)Nc2ccc(C(N)=O)cc2)nnc1-c1ccc(Cl)cc1`, for which the Potency in test [1] is 2.24 µM (active). Regarding `Cc1ccc(OCCCn2c(CCN)nc3ccccc32)cc1`, in test [1], the Potency entry is “inactive”.

For the molecule `O=C(Nc1cccc(C(F)(F)F)c1)c1ccccc1NCc1ccccc1`, the Potency entry in test [1] was “inactive”. On the same count and under the same terms, next, `COc1ccc(-n2ccc(C(=O)NC(C)(C)C)n2)cc1`: “inactive”. Take `COCCCNC(=O)c1cc2cc(S(=O)(=O)N(C)C)ccc2n1C`: in test [1], the Potency entry was “inactive”. As to `Cc1ccc(CNc2ncnc3c2oc2ccccc23)cc1`, the Potency result in test [1] was “inactive”. Regarding `N[C@H](Cc1cscn1)C(=O)Nc1cccc(-c2nn3c(=O)cc(N4CCNCC4)nc3s2)c1`, the Potency result in test [1] was “inactive”. Still for that read-out and setting: next, `CCOc1ccc(CNC(=O)c2cnc3c(C)cccn3c2=O)cc1`: “inactive”. Same read-out and setting: the same measure for `O=C(O)c1cccc(Nc2ncnc3sccc23)c1`: “inactive”; for `O=C(O)c1csc(-n2nc(-c3ccc(F)c(F)c3)cc2Cc2nn[nH]n2)n1`: “inactive”. `Cc1c2c(=O)n(-c3ccccc3)[nH]c2cc(=O)n1Cc1ccccn1`: the Potency entry in test [1] was “inactive”.

For the molecule `C=CCOc1c(Cl)cc(CNc2ccc(N(C)C)cc2)cc1OC`, the Potency in test [1] was 0.449 µM (active). Regarding `CN(C)c1ccc(NC(=O)c2cn(-c3ccccc3)nn2)cn1`, the Potency result in test [1] is “inactive”. For `Cc1ccc(CNc2ccc(N3CCN(C)CC3=O)cc2)cc1`, the Potency result in test [1] and in test [2] was “inactive” each time.

For the molecule `O=C(O)c1ccc(-c2noc(-c3ccccc3F)n2)cc1`, the Potency in test [1] was 3.98 µM (active) and 1.2 µM (active); in test [3], 0.565 µM (active). For the same molecule, the Potency result in test [2] and in test [4] was “inactive” each time.

On to `O=C(NCc1ccccc1)C1CCN(c2nc(-c3ccc(Br)cc3)cs2)CC1`, for which the Potency in test [1] is 7.08 µM (active). Further, the Potency entry in test [2], in test [3], in test [4] and in test [5] was “inactive” throughout. `CC1(C)CC[C@]2(C(=O)O)CC[C@]3(C)C(=CCC4[C@@]5(C)C[C@@H](O)[C@H](O)[C@@](C)(CO)C5CC[C@]43C)[C@@H]2[C@@H]1O` (some centres not stated): the Potency result in test [1] and in test [2] was “inactive” in each case. Moreover, the Potency in test [3] is 11 µM (active). `Cc1ccc(CNc2ccc(N3CCCCC3)cc2)cc1`: the Potency in test [1] is 11.3 µM (active); in test [3], 20.1 µM (active); in test [4], 28.3 µM (active). The Potency entry in test [2] was “inactive”. Regarding `O=C(NC1CCCN(Cc2ccccc2)C1)c1ccc(-c2cccc([N+](=O)[O-])c2)o1` (configuration not stated), the Potency in test [1] is 14.1 µM (active).

As for `NCC(CNc1nc(Nc2cccc(NC(=O)N3CCCC3)c2)ncc1I)C(=O)c1cccs1` (configuration not stated), in test [1], the Potency result was “inactive”. The Potency in test [2] was 20 µM (active).

Turning to `CCOC(=O)C1CCN(c2ncc(-c3ccc4c(c3)OCCCO4)s2)CC1`, the results for the Potency in test [1], in test [3] and in test [4] were 5.65 µM (active), 10.1 µM (active) and 4 µM (active), respectively. Also, the Potency result in test [2] was “inactive”. Consider `Cc1ccc(S(=O)(=O)Nc2cc(F)ccc2C(=O)Nc2nc(-c3ccccc3)cs2)cc1`, for which the Potency in test [1] was 0.224 µM (active); in test [4] it was 5.04 µM (active). For the same molecule, the Potency entry in test [2], in test [3] and in test [5] was “inactive” each time. For the molecule `COc1ccc(-n2c(C)c(C(C)=O)c3ccccc32)cc1`, the Potency is 0.4 µM (active) in test [1] and 15.8 µM (active) in test [3]. The Potency result in test [2], in test [4] and in test [5] was “inactive” in each case. For the molecule `CC(=O)Nc1sc2c(c1-c1nc3ccccc3o1)CCN(C(C)C)C2`, the Potency in test [1] is 7.08 µM (active); in test [3], 12.6 µM (active). Moreover, the Potency result in test [2] is “inactive”. On to `O=C(c1ccco1)N1CCN(Cc2nc3ccccc3c(=O)n2-c2ccccc2Oc2ccccc2)CC1`, for which, in test [1], the Potency result was “inactive”. As for `COc1cccc(NC(=O)c2cc3c(-c4ccc(Cl)cc4)nn(C)c3s2)c1`, the Potency result in test [1] is “inactive”. Still for that read-out and setting: the same measure for `O=C(NCc1ccccc1Cl)c1ccc(-c2nn[nH]n2)cc1`: “inactive”.
